This excerpt belongs to a sample that is enriched for hits.
12-hLO inh: 12-hLO (ALOX12) enzyme inhibition | Potency, µM (titrated, usually from 57.1 µM), for inactives: at the highest dose activity change, negative = inhibition, most hits filed as inhibitors | purified 12-hLO, xylenol orange hydroperoxide absorbance | 150,000 compounds, 0.12% hits | P18054 | AID 1452; note: potency is the fitted concentration of half-maximal effect; nearly all actives have a fitted effect of over 55% in size
Target sequence (P18054 whole entry, looked up): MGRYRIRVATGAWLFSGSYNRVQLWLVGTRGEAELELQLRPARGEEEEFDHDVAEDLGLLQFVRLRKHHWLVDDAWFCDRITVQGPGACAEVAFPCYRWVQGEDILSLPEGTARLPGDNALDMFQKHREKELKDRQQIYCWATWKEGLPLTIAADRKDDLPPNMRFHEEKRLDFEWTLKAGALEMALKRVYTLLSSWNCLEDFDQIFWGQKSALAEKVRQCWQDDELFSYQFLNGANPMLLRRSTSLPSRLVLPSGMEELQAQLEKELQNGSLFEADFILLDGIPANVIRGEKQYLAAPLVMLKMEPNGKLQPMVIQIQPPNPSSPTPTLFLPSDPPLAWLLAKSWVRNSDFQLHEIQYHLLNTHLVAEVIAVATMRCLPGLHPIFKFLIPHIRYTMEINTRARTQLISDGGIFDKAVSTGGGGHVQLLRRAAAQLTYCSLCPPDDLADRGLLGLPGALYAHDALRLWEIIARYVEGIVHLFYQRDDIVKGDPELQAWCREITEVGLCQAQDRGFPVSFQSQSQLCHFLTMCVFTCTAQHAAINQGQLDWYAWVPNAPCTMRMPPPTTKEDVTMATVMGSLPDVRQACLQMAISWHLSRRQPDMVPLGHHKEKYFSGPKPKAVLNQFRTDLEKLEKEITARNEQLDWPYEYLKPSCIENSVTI
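Hydroperoxide formation by human 12-lipoxygenase from 40 uM arachidonic acid was followed colorimetrically via ferric-xylenol orange complex, using the 573/405 nm absorbance ratio. Enzyme concentration was 150 nM, with 30 min reaction at room temperature.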
IMPase inh: membrane-permeable compound that blocks inositol monophosphatase. AID 901. inhibition (IP1 accumulation), % at 46.1 µM. 120,000 tested, under 10 active. CHO-M1 cells, IP1 accumulation, HTRF TR-FRET ratio. P97697; active = well fitted curve in the direction sought with a large enough effect in the signal ratio, not every such curve was filed as active; inconclusive = small, poorly fitted or top-dose-only effect, or a change in a side signal; inactive = no such curve, though single readings can be large or run the other way; the % refers to the signal ratio;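 note: cells stimulated with carbachol in lithium chloride buffer; plate controls were DMSO basal wells for no effect and reference inhibitor wells for full effect; higher means more IMPase inhibition seen as more IP1 and lower FRET ratio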
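The IP-One HTRF competitive assay in carbachol-stimulated CHO-M1 cells quantifies cellular IP1. Compounds spanned up to 46 uM final, and activity is expressed as AC50 from concentration-response fits of the ratio and donor data.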
IMPase Li cell: IMPase inhibition in cells with lithium potentiation. CHO-M1 cells, IP1 TR-FRET (IP-One), carbachol + lithium. Potency, µM (series often up to 59.4 µM), inactives show top-dose activity, negative = IMPase inhibition, usual class: inhibitors. 210,000 compounds, 0.35% hits. AID 1457;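 note: IP1 builds up when IMPase is blocked and the TR-FRET signal falls; potency is the fitted concentration of half-maximal effect; plate controls were basal vehicle for no effect and high inhibitor control for full effect; nearly all actives have a fitted effect of over 50% in size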
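Concentration–response in CHO-M1 cells, lithium-potentiated; 30 min at 37C. IP1 detected by competitive TR-FRET after 10 min lysis at RT. Hill-fitted AC50.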
PNC inhibitor: perinucleolar compartment assembly inhibition. PC3M PTB-GFP, PNC prevalence imaging, 16 h; hits give low values. 140,000 compounds, 3.1% hits. activity change (PNC), negative = inhibition, % at 10 µM;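 active = readout at or below -70, meaning at least 70% loss of cells showing the perinucleolar compartment, a nuclear body marking cancer cells; inconclusive = readout between -30 and a set limit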;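 note: plate controls were DMSO wells for no effect and camptothecin positive control wells for full effect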
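PC3M cells stably expressing PTB-GFP, 750–1000 cells/well, treated 16 h at 37 °C with compound (23 nl of library stock), in duplicate. After paraformaldehyde fixation and Hoechst stain, imaged at 20x; PNC prevalence scored by image analysis.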
* = called active by the depositor; u = inconclusive; x = no result shown; [ ] = dose if it differs, or a comment. Unless noted, calls come from the whole dose curve; as a rule, active = well fitted curve in the direction sought with a large enough effect; inconclusive = small, poorly fitted or top-dose-only effect, or another doubt; inactive = no such curve, though single readings can be large; an effect the other way counts as inactive or inconclusive. Unless noted, % is set by controls: 0 for no effect and ±100 for the full control effect.

SMILES	12-hLO inh	IMPase inh	IMPase Li cell	PNC inhibitor
CN(C)CC(O)Cn1c2ccc(Br)cc2c2cc(Br)ccc21 (stereo unspecified)	x	x	12%	x
COc1cccc(NC(=O)CN2CCN(S(=O)(=O)c3ccc(F)cc3)CC2)c1	-4%	8	31%[38.3 µM]	-111*
O=C(c1ccccc1)c1cccs1	x	x	-2%	x
COc1ccc(C2C3=C(CCCC3=O)Nc3nc(SCc4ccc(C(=O)O)cc4)nn32)cc1OC (stereo unspecified)	-1%	u	-3%[38.3 µM]	51
CCOC(=O)CSc1ccc(S(=O)(=O)N(CC)CC)cc1[N+](=O)[O-]	x	x	1%	x
CCCCNC(=O)C1CCCN1C(=O)NC1CCCCC1 (stereo unspecified)	5%	4	-4%	-100*
CCc1ccccc1NC(=O)c1nnn(CC(=O)Nc2cccc(C)c2)c1N	1%	-12	-4%[38.3 µM]	20
N#Cc1c(-c2ccco2)cc(-c2cccnc2)nc1N	-7%	12	x	22
COc1cc(NC(=S)NCCC(c2ccccc2)c2ccccc2)cc(OC)c1	22µM*	x	5%	24
Cc1cccc(NC(=O)Cn2c(=O)n(CC3CCC(C(=O)NCCc4ccccc4)CC3)c(=O)c3ccccc32)c1 (stereo unspecified)	x	8	x	x
Cc1c(C(=O)N/N=C/c2ccccc2)[nH]c2ccc(Cl)cc12	1%	0	12%	-11
COc1ccc(S(=O)(=O)N2CCCC(C(=O)NC3CCCCC3)C2)cc1 (stereo unspecified)	1%	-11	29%[38.3 µM]	-102*
Cc1cc(C(=O)N/N=C/c2cn[nH]c2-c2ccccc2)cs1	-2%	x	-3%	-114*
COCCOC(=O)c1c(C)oc2ccc(O)c(CN3CCC(C)CC3)c12	0%	9	1%[38.3 µM]	-110*
CC(N)(C(=O)O)c1ccc(P(=O)(O)O)cc1 (stereo unspecified)	x	x	0%	x
Cc1ccc(S(=O)(=O)N2CCCC2C(=O)OCc2ccco2)cc1 (stereo unspecified)	-16%	18	19%[38.3 µM]	-108*
OC[C@@H]1[C@@H](c2ccc(Cl)cc2)C(c2ccccc2)=NN1c1ccccc1	-22%[0.00818 µM]	x	22µM*	x
CS(=O)c1ccccc1COC(=O)Nc1ccc(Cl)cc1 (stereo unspecified)	-10%	4[1.84 µM]	37%[38.3 µM]	-80*
CCCCC[C@H](O)/C=C/[C@@H]1[C@@H](C/C=C\CCCC(=O)O)[C@@H](O)C[C@@H]1O	0%	x	18%	x
O=C(Nc1ccc2nn(-c3ccccc3)nc2c1)c1ccco1	8%	-1	-15%	-100*
O=C(CCn1cnc(-c2ccccc2)c1-c1ccccc1)N/N=C/c1ccc(O)cc1	1%	x	-2%	-6
COc1ccc(-c2ccc(C(=O)O)c(=O)[nH]2)cc1	x	x	3.2µM*	x
CSc1nc(N)c2ncn([C@@H]3O[C@H](COP(=O)(O)OP(=O)(O)O)[C@H](O)[C@H]3O)c2n1	x	x	-2%	x
O=C(O)c1ccc(Cl)c(S(=O)(=O)Nc2ccccc2F)c1	1%	x	x	x
O=C(C1=C(O)C(=O)N(CCCN2CCOCC2)C1c1ccncc1)c1cc2ccccc2o1 (stereo unspecified)	-7%	-25	-18%	15
SMILES	12-hLO inh	IMPase inh	IMPase Li cell	PNC inhibitor
CCOc1ccccc1OCCn1ncc2ccc(OC)c(OC)c2c1=O	-6%	u	-14%[38.3 µM]	15
C[C@@H](C(=O)Nc1ccc2ccccc2c1)[C@H]1C[C@]1(C)[C@H](NC(=O)c1cnccn1)c1ccccc1	1%	x	13%	-91*
O=C(CCN1C(=O)c2ccccc2C1=O)Nc1ccccn1	-2%	12	14%[38.3 µM]	-88*
Cc1ccc(OC/C(O)=C(\C#N)c2nc3ccccc3s2)cc1	4%	x	1%	u
CCCCNC(=O)c1onc(CSc2ccccc2CC)c1C(=O)O	5%	-8	-2%[38.3 µM]	-109*
CCCCSc1nc(O)c(C2OC(=O)c3c2ccc(OC)c3OC)c(=O)n1C (stereo unspecified)	-4%	-2	-14%[38.3 µM]	-3
C[C@H]1O[C@@H](O[C@H]2[C@@H](O)C[C@H](O[C@H]3[C@@H](O)C[C@H](O[C@H]4CC[C@@]5(C)[C@H](CC[C@@H]6[C@@H]5C[C@@H](O)[C@]5(C)[C@@H](C7=CC(=O)OC7)CC[C@]65O)C4)O[C@@H]3C)O[C@@H]2C)C[C@H](O)[C@@H]1O	2%	0	14%	-90*
CN1c2ccccc2C(C)(C)C12CC(c1cccc(S(=O)(=O)N3CCCC3)c1)=NO2 (stereo unspecified)	1%	x	0%	-117*
Cc1c(C(=O)N(C)C2CCCCC2)sc2nc3ccc(N)cc3n12	1%[0.00818 µM]	x	12%	x
CCC(=O)Nc1ncnc2ncn(C(=O)CC)c12	0%[11.4 µM]	x	-2%	x
CN(C)c1ccc(/C=C(/C#N)C(=O)NCc2ccccc2)o1	-4%	x	10%	-83*
CN=C(NC#N)Nc1ccc(C2=NNC(=O)C[C@@H]2C)cc1	5%	1	11%	x
CCCOc1ccc(/C(O)=C2/C(=O)C(=O)N(CCCOC)C2c2ccncc2)cc1 (stereo unspecified)	1%	-7	-24%[38.3 µM]	u
O=C(CCN1C(=O)/C(=C/c2cccc(Br)c2)SC1=S)NNC(=O)c1cccnc1	-1%	-5	10%[38.3 µM]	-2
Cc1occc1C(=O)NN1C(=O)C2C3CCC(O3)C2C1=O (stereo unspecified)	-2%	x	-5%	-102*
Nc1c(C(=O)Nc2ccccc2F)sc2nc(Cc3ccccc3)cc(C(F)(F)F)c12	4%	u	10µM*	18
CCCCn1c(SCC(=O)NC(C)CC)nc2ccc(N3CCOCC3)cc2c1=O (stereo unspecified)	-24%	-6	11µM*	-24
Cc1ccc(S(=O)(=O)N(C)C)cc1NC(=O)CSc1nc2ccccc2[nH]1	-3%	x	-3%	2
CC(=O)N1CC2(CC2)CC1c1ccccc1 (stereo unspecified)	-2%	x	-9%	x
Cc1cc(C)nc(SCC(=O)NN)n1	x	x	17%	x
C/C=C/COC(=O)c1[nH]c2c(c1C)C(=O)CC(c1ccco1)C2 (stereo unspecified)	1%	-3	13%	-102*
CC(=O)OCOC(c1ccc2ccccc2c1)P(=O)(OCOC(C)=O)OCOC(C)=O (stereo unspecified)	x	x	2%	x
CCCCn1c(SCC(=O)Nc2cc(C)on2)nc2ccccc2c1=O	3%	-1	5.6µM*	u
COC(=O)COc1ccc(S(=O)(=O)Nc2ccc(C(N)=O)cc2)cc1Cl	-2%	2	0%[38.3 µM]	-92*
O=C(Nc1nncs1)C1COc2ccccc2O1 (stereo unspecified)	-1%	9	31%[38.3 µM]	13
SMILES	12-hLO inh	IMPase inh	IMPase Li cell	PNC inhibitor
Cc1cc(NC(=O)CCSc2nc(-c3ccco3)cc(C(F)(F)F)n2)no1	0%	0	52%[38.3 µM]	13
O=c1c2ccccc2sn1-c1cc(S(=O)(=O)N2CCOCC2)ccc1N1CCCC1	0.5µM*	7	42%[38.3 µM]	-108*
CCOc1ccc(NC(=O)CSc2nc3ccccc3c(=O)n2CCNC(C)=O)cc1	-6%	-7	3%[38.3 µM]	-107*
COC(=O)C1=CN(C)C=C(C(=O)OC)C1c1ccccc1Cl	-2%	u	1%	-109*
COCCCn1c(SCC(=O)Nc2ccc(C)cc2)nc2ccccc2c1=O	x	x	-1%	x
Cc1cccc2cc(CN(CC3CCCO3)S(=O)(=O)c3ccccc3)c3nnnn3c12 (stereo unspecified)	1%	3	-1%[38.3 µM]	-21
O=C(NC1CCCCC1)C1CCC(CNS(=O)(=O)c2cccc3nsnc23)CC1 (stereo unspecified)	1%	3	13%[38.3 µM]	2
N#Cc1c(-c2ccccc2F)cc(-c2cccnc2)nc1N	-1%	x	-1%	-96*
Cc1c(Cl)c(C(=O)Nc2nc3ccccc3n2CCN2CCCCC2)nn1C	4%	5	-3%[38.3 µM]	17
COc1ccc(-c2noc(CCC(=O)NCc3ccc(OC)cc3OC)n2)cc1	x	12	x	x
Cc1ccc(NN2C(=O)C=CC2=O)cc1	-1%	-8	-1%	-112*

Screening results deposited in PubChem by National Center for Advancing Translational Sciences (NCATS).
